Here are results for 17 molecules from PubChem BioAssay (NCI).

Compounds without any hit were thinned out: in the full panel of roughly 83,000, 20% have a hit.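 Single-concentration screen, 48 h exposure, 96-well plates. Endpoint: percent growth. Below 10 = active.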 Unmarked numbers belong to inactive results. Active and inactive are the calls of the source.

What all share (experiment): NCI-60 one-dose screen, 48 h (100 = growth as untreated, 0 = no growth, -100 = all killed)
Conditions in all cases: 10 µM unless noted

Assay [1] deals with SR leukemia.
Assay [2] relates to RPMI-8226 leukemia.
Assay [3] deals with OVCAR-8 ovarian.
In assay [4] the test system is OVCAR-5 ovarian.
The test system of assay [5] is OVCAR-4 ovarian.
Assay [6] deals with SK-OV-3 ovarian.
Assay [7] has as its system IGROV1 ovarian.
In assay [8] the test system is OVCAR-3 ovarian.
In assay [9] the test system is HS 578T breast.
In assay [10] the test system is NCI/ADR-RES ovarian.
In assay [11] the test system is T-47D breast.
The subject of assay [12] is MDA-MB-435 melanoma.
The test system of assay [13] is SW-620 colon.
The subject of assay [14] is MCF7 breast.
Assay [15] deals with HCT-116 colon.
Assay [16] deals with HCC-2998 colon.
In assay [17] the test system is KM12 colon.
Assay [18] has as its system BT-549 breast.

On to `COc1cc2nc(Cl)nc(Nc3cccc(C4=Nc5c(N)nc(N)nc5NC(c5ccc6c(c5)OCO6)C4)c3)c2cc1OC` (stereo unspecified), for which the growth was 10.3% in assay [1]; 41.7% in assay [2]; 68.2% in [3]; 112% in assay [4]; 97% in assay [5]; 112% in assay [6]. For the same molecule, the growth in assay [7] is 77.6%; in assay [8], 63.5%; in assay [9] it was 82.7%; in assay [10], 93.1%; in assay [11], 68.9%; in assay [12], 88.5%. For the same molecule, the growth in assay [13] is 76.9%; in assay [14], 54%; in assay [15], 55.3%; in [16] it was 74.6%; in assay [17] it was 46.8%.
Take `Cc1cc(S(=O)(=O)N(C)C)cc(NCC(=O)NC(=O)NCC(C)C)c1C`: the growth is 91% in [1]; 97.4% in assay [2]; 104% in assay [3]; 87.8% in assay [4]; 76.4% in [5]; 112% in [6]. Further, the growth in assay [7] was 77.2%; in [8] it was 112%; in [9] it was 103%; in assay [10], 114%; in assay [11] it was 110%; in assay [12], 98.8%. Besides, the growth in [13] was 98.4%; in [14], 94.8%; in assay [15], 100%; in assay [16], 120%; in assay [17], 102%.
`NC(N)=Nc1ccc(Oc2cccc(NC(N)=Nc3ccc(Br)cc3)c2)cn1`: the growth is 34.5% in assay [1]; 51.4% in assay [2]; 68.1% in assay [3]; 66.7% in assay [4]; 71% in [5]; 73.6% in [6]. Moreover, the growth in assay [7] is 37.9%; in assay [8] it was 64.9%; in assay [9], 44.2%; in assay [10], 100%; in [11], 37.8%; in [12], 72.7%. The growth was 76% in [13]; 10.8% in assay [14]; 69.2% in assay [15]; 79.3% in [16]; 66.5% in [17].
As for `N#Cc1cn(Cc2ccc(Cl)cc2Cl)c(C(=O)c2ccc(Br)cc2)c1N`, the growth in [1] was 99.5%; in assay [2], 111%; in assay [3], 84.5%; in assay [4], 92%; in assay [5], 100%; in [6], 90.4%. Moreover, the growth is 97.3% in assay [7]; 105% in [8]; 90% in [9]; 88.8% in assay [10]; 87.8% in assay [11]; 95.6% in assay [12]. The growth in assay [13] was 98.8%; in [14], 87.2%; in assay [15], 101%; in [17] it was 99.3%.
Regarding `Nc1nc(Nc2ccccc2SSc2ccccc2Nc2nc(N)nc(-c3cccc(Br)c3)n2)nc(-c2cccc(Br)c2)n1`, the growth in assay [1] was -44% (active); in [2], 59.6%; in assay [3], 68.4%; in assay [4] it was 95.5%; in assay [5] it was 73%; in assay [6], 131%. Further, the growth was 54.9% in [7]; 100% in assay [8]; 74.3% in [9]; 21.3% in assay [10]; 62.6% in assay [11]; 93.9% in [12]. The growth is 98.5% in assay [13]; 69.2% in assay [14]; 47.8% in assay [15]; 120% in assay [16]; 23.6% in [17].
For the molecule `NC(N)=Nc1ccc(Oc2cccc(NC(N)=Nc3ccc(Br)c(C(F)(F)F)c3)c2)cc1`, the growth is 4.94% (active) in assay [1]; 45.5% in [2]; 65.5% in assay [3]; 45.1% in [4]; 58.9% in [5]; 57% in [6]. Besides, the growth was -16.6% (active) in assay [7]; 23.5% in [8]; 34% in [9]; 96.8% in [10]; 45.9% in assay [18]; 57.5% in assay [12]. The growth in [13] is 53.4%; in assay [14] it was 32.2%; in assay [15], 42.9%; in [16] it was 50.8%; in assay [17], 20.4%.
In the case of `O=C1CCCc2nc(Nc3ccc(S(=O)(=O)Nc4ccc([N+](=O)[O-])cc4)cc3)ncc21`, the growth in assay [1] was 105%; in assay [2], 100%; in assay [3] it was 106%; in [4] it was 111%; in assay [5], 107%; in assay [6] it was 109%. Moreover, the growth was 98% in [7]; 98.9% in assay [8]; 98.4% in assay [9]; 105% in [10]; 105% in assay [11]; 104% in assay [12]. Besides, the growth in assay [13] was 102%; in assay [14], 95.2%; in assay [15] it was 108%; in assay [16], 110%; in assay [17] it was 98.3%.
As for `C=C(C)[C@@H]1CC[C@]2(COCCCNCCC#N)CC[C@]3(C)[C@H](CC[C@@H]4[C@@]5(C)CC[C@H](OCCCNCCC#N)C(C)(C)[C@@H]5CC[C@]43C)[C@@H]12`, the growth in assay [1] was -18.4% (active); in [2], 34%; in [3] it was 66.6%; in assay [4], 83.7%; in [5] it was 23.9%; in assay [6], 97.8%. Moreover, the growth in assay [7] was 72.1%; in assay [8] it was 71%; in assay [9] it was 72.6%; in assay [10], 37.3%; in assay [11], 53.3%; in [12] it was 56.4%. In addition, the growth in assay [13] was 64.7%; in assay [14] it was 32.5%; in assay [15], 24.7%; in assay [16], 31.8%; in [17], 64.4%.
Turning to `O=C(NNc1nc2cc(F)ccc2n2c(CN3CCCC3)ccc12)c1cnccn1`, the growth in assay [1] is 4.32% (active); in assay [2] it was 20.6%; in assay [3], 13.9%; in assay [4], 33.5%; in [5] it was 14.1%; in assay [6], 16.8%. In addition, the growth in [7] was 13.8%; in assay [8] it was 4.58% (active); in assay [9] it was 68.1%; in assay [10], 0.656% (active); in assay [11], 15.4%; in assay [18], 24.1%. Moreover, the growth in assay [12] was 34.4%; in assay [13], 22.3%; in [14], 4.57% (active); in [15] it was 11.1%; in assay [17], 20.3%.
`CS(=O)(=O)Nc1cc(-c2ccc3ncc(C#N)c(NCc4ccccc4O)c3c2)cnc1Cl`: the growth in [1] was 6.89% (active); in assay [2], -21% (active); in assay [3] it was 8.27% (active); in assay [4] it was 21.7%; in [5], 14.1%; in assay [6], -5.88% (active). The growth in [7] was -41.8% (active); in assay [8], 3.31% (active); in assay [9] it was -17.9% (active); in assay [10], 42.4%; in [18] it was -10% (active); in assay [12] it was 5.99% (active). In addition, the growth in assay [13] is 9.16% (active); in assay [14], 1.5% (active); in assay [15], 2.58% (active); in [16] it was -1.75% (active); in [17] it was 10%.
On to `C=CC(=O)N1CC=C(c2cc3c(N[C@H](C)c4ccccc4)ncnc3[nH]2)CC1`, for which the growth was 66.7% in assay [1]; 85.8% in assay [2]; 85.8% in [3]; 37.5% in assay [4]; 71.9% in [5]; 47.4% in assay [6]. For the same molecule, the growth in [7] is 6.95% (active); in assay [8], 70.3%; in assay [9] it was 39.9%; in assay [10], 89.5%; in assay [11] it was 71.6%; in assay [12], 95%. Besides, the growth in assay [13] is 87%; in assay [14] it was 75.5%; in assay [15] it was 86.1%; in assay [16], 89.6%; in assay [17] it was 98.9%.
In the case of `CC(=O)Nc1cccc(Nc2nc(N[C@@H](C)c3ccccc3)c3ccccc3n2)c1`, the growth in assay [1] was -43.4% (active); in [2], -30.9% (active); in [3], 39%; in assay [4] it was 18.6%; in [5], 17.5%; in [6], 53.6%. The growth in assay [7] was 18.4%; in [8] it was 13%; in [9], 1.68% (active); in [10], -0.0139% (active); in [11] it was 58.4%; in assay [12], -48.9% (active). For the same molecule, the growth in assay [13] was 20.4%; in assay [14], 8.63% (active); in [15], 6.47% (active); in assay [16] it was -6.49% (active); in assay [17], 22.9%.
With `O=C(Nc1nc2ccc([N+](=O)[O-])cc2s1)Nc1ccccc1Br`, the growth is 23.2% in [1]; 6.15% (active) in [2]; 51.4% in assay [3]; 84.4% in [4]; 12.2% in assay [5]; 63.6% in [6]. The growth is 47.3% in [7]; 25.9% in [8]; 47.1% in assay [9]; 52.1% in assay [10]; 33.8% in [11]; 38.2% in assay [12]. Also, the growth in [13] is 39.2%; in assay [14], 24.8%; in assay [15], 18.1%; in assay [16] it was 37.8%; in assay [17] it was 15.1%.
With `C=C(C=O)[C@@H]1CC[C@]2(C)[C@H](C(=O)C=C3[C@H]4C[C@](C)(C(=O)OC)CC[C@]4(C)CC[C@]32C)[C@@]1(C)CCC#N`, the growth was -9.31% (active) in assay [1]; -16.5% (active) in [2]; 13.5% in [3]; -25.7% (active) in [4]; 20.6% in assay [5]; 102% in assay [6]. For the same molecule, the growth in assay [7] is 2.58% (active); in [8] it was -47.2% (active); in [9], -2.47% (active); in assay [10] it was -24.3% (active); in assay [11] it was 19.3%; in assay [12], -12.2% (active). Besides, the growth in assay [13] is 4.74% (active); in assay [14] it was 2.5% (active); in assay [15], -56% (active); in assay [17], 3.36% (active).
For the molecule `COc1cc(-c2nn(C(C)(C)C)cc2-c2ccnc(NCCCNS(=O)(=O)c3ccc(C)cc3)n2)ccc1Cl`, the growth in assay [1] was 51.3%; in assay [2], 88.9%; in assay [3] it was 89.8%; in [4] it was 88.1%; in assay [5] it was 56.3%; in [6], 106%. In addition, the growth in [7] is 62.8%; in assay [8], 95.5%; in assay [9], 76.6%; in assay [10], 89.8%; in [11] it was 84.6%; in [12] it was 92.2%. For the same molecule, the growth in [13] was 93.7%; in assay [14], 79.8%; in [15], 67.4%; in assay [16], 115%; in assay [17] it was 94%.
As for `COc1ccc(/C(N)=N/C(N)=N/c2nc3ccccc3s2)cc1`, the growth in assay [1] is 13.4%; in assay [2], 43.6%; in [3] it was 97.3%; in [4] it was 103%; in assay [5] it was 76.5%; in assay [6] it was 99.6%. Besides, the growth was 49.8% in assay [7]; 96% in [8]; 81.3% in [9]; 35% in assay [10]; 80.4% in [11]; 20.3% in assay [12]. In addition, the growth in assay [13] is 65.4%; in assay [14], 71.2%; in assay [15] it was 79.6%; in assay [17] it was -11.5% (active).
For the molecule `Oc1[nH]c2ccccc2c1Nn1c(N=N/C=c2/ccc3c(c2)C=NN=3)n[nH]c1=S`, the growth in [1] was 84.5%; in assay [2], 91%; in [3], 105%; in [4], 109%; in [5], 84.6%; in [6], 106%. Besides, the growth in assay [7] is 74.6%; in assay [8], 96.8%; in assay [9] it was 103%; in assay [10], 112%; in assay [11], 99%; in assay [12] it was 103%. Moreover, the growth in assay [13] was 99%; in assay [14], 77.1%; in assay [15], 104%; in assay [16], 118%; in assay [17], 93.3%.
